Assay results from the supplement of paper PMC6555819.

Columns and labels:
Assay in all cases: PBM binding z-score (relative to random genomic background probes); higher = stronger binding; sequences stand for … in GC…GCGATTGACAGCGTAGAATGAAGG
[1] = system: PPARg:RXRa DBDmut IVT, anti-RXR (DBD mutation: RXRa K156A/R161A, NR concentration 270 nM, RXRa partner concentration 90 nM)
In short: (§1)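 Binding buffer was PBS pH 7.4 with 2% milk, 0.02% Triton X-100, 1 mM DTT, 0.2 mg/mL BSA and 0.4 mg/ml salmon testes DNA. In it, ligand-free nuclear receptor dimers were incubated 1 h on custom Agilent 4×180K protein-binding microarrays carrying double-stranded probes. Antibodies against each partner (one per run) detected binding, and z-scores were calculated against random background probes after regression normalization of scanned fluorescence.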

[2] = system: PPARg:RXRa IVT, anti-PPARg (NR concentration 270 nM, RXRa partner concentration 90 nM)
In short: as §1

[3] = system: PPARg DBDmut:RXRa IVT, anti-PPARg (DBD mutation: PPARg1 K132A/R137A, NR concentration 270 nM, RXRa partner concentration 90 nM)
In short: as §1

[4] = system: PPARg DBDmut IVT, anti-PPARg (DBD mutation: PPARg1 K132A/R137A, NR concentration 270 nM)
In short: as §1

[5] = system: PPARg homodimer (NR concentration 180 nM)
In short: as §1

[6] = system: PXR:RXRa (NR concentration 270 nM, RXRa partner concentration 90 nM)
In short: as §1

[7] = system: PXR homodimer (NR concentration 270 nM)
In short: as §1

[8] = system: RARa:RXR (NR concentration 270 nM, RXRa partner concentration 90 nM)
In short: as §1

[9] = system: RARa homodimer (NR concentration 270 nM)
In short: as §1

[10] = system: RARb:RXRa (NR concentration 270 nM, RXRa partner concentration 90 nM)
In short: as §1

[11] = system: RARb homodimer (NR concentration 270 nM)
In short: as §1

[12] = system: RARg:RXRa (NR concentration 270 nM, RXRa partner concentration 90 nM)
In short: as §1

[13] = system: RARg homodimer (NR concentration 270 nM)
In short: as §1

[14] = system: RXRa DBDmut IVT, anti-RXR (DBD mutation: RXRa K156A/R161A, NR concentration 90 nM)
In short: as §1

[15] = system: RXRa homodimer (NR concentration 180 nM)
In short: as §1

[16] = system: THRa:RXRa (NR concentration 90 nM, RXRa partner concentration 90 nM)
In short: as §1

[17] = system: THRa homodimer (NR concentration 90 nM)
In short: as §1

[18] = system: VDR homodimer (NR concentration 270 nM)
In short: as §1

Sequence | PBM binding z-score [1] | PBM binding z-score [2] | PBM binding z-score [3] | PBM binding z-score [4] | PBM binding z-score [5] | PBM binding z-score [6] | PBM binding z-score [7] | PBM binding z-score [8] | PBM binding z-score [9] | PBM binding z-score [10] | PBM binding z-score [11] | PBM binding z-score [12] | PBM binding z-score [13] | PBM binding z-score [14] | PBM binding z-score [15] | PBM binding z-score [16] | PBM binding z-score [17] | PBM binding z-score [18]
GATATAGGGTCAAGGCCAGAGTACGCGTATTGAT | 4 | 4.64 | 1.73 | 1.98 | 3.01 | 4.14 | 0.146 | 4.91 | 1.13 | 4.62 | 3.71 | 5.6 | 5.13 | 2.83 | 5.81 | 3.96 | 2.03 | 2.59
TAGCTTAGGTCATTGGGCCAGTATAGTACGCATC | 2.21 | 3.15 | 0.561 | 0.108 | 1.34 | 1.97 | 0.132 | 2.53 | 0.063 | 3.72 | 3.1 | 4.29 | 4.56 | 2.23 | 3.26 | 3.37 | 2.15 | 1.36
CCGACTGGGGCAGAAAGGATACCATACCATCCGG | 0.646 | 0.728 | -0.578 | -1.57 | -0.142 | -0.951 | -0.394 | -1.06 | -0.437 | 0.0733 | 0.0502 | -0.104 | 0.264 | -1.19 | -0.344 | -0.682 | -0.741 | -0.566
CCTACTGGGCCACGAAAAGTCATTGATTCAGTGA | 5.95 | 5.51 | -0.0211 | -0.417 | 0.0392 | -0.419 | -0.579 | -0.211 | -0.346 | 0.629 | 0.476 | 0.154 | 0.301 | -0.296 | -0.0607 | -0.0481 | -0.645 | -0.412
AGAATGAGGTAATACGTAGATCAGGGAAGAAAGT | 3.49 | 0.83 | 1.02 | 0.684 | -0.201 | 0.144 | 0.294 | 0.431 | 0.262 | 0.0493 | -0.0706 | 0.35 | 0.314 | -0.0157 | 0.428 | 1.39 | 0.304 | -0.472
CGAACTAGGTCATCCATGACAGTGAATACATTGA | 8.18 | 8.57 | 4.46 | 1.2 | 1.67 | 1.53 | 0.0131 | 2.26 | 0.371 | 3.98 | 2.92 | 4 | 4.72 | 2.04 | 2.97 | 2.84 | 0.683 | 1.17
TCTTGTAGATCAGCAGGTTAAGGAAGCTGGCCAA | 1.63 | 0.577 | -1.02 | -0.0477 | -0.0347 | 0.121 | -0.363 | 0.277 | -0.25 | 0.316 | 0.142 | 0.132 | -0.17 | 0.474 | 0.329 | 0.266 | -0.666 | -0.598
TATACAGGGTCAATGGCCAGAGTACGAATGTCGA | 1.79 | 3.99 | 1.48 | 1.03 | 1.97 | 3.23 | 0.633 | 3.75 | 0.771 | 4.05 | 3.21 | 5 | 4.73 | 2.43 | 5.41 | 3.22 | 0.631 | 2.79
AGTACGAGGGCACGCTGAGTTGATAGCAGAGTAG | 2.66 | 2.52 | 0.166 | 0.462 | 0.0101 | 1.4 | 0.398 | 0.957 | -0.0662 | 2.64 | 1.41 | 2.07 | 2.38 | 2.3 | 1.2 | 1.92 | 0.295 | 2.17
ATACCAAGGTGATCGTGAGGTCGGTGATACTAAC | 0.199 | 1.12 | -0.398 | 0.469 | 0.85 | 0.944 | 0.32 | 0.998 | 0.866 | 1.11 | 1.4 | 1.58 | 0.586 | -0.0984 | 0.701 | 2.63 | 1.81 | 0.911
GCTGCTAGGTCAACTGATGGTCAGCAAAAGCTCG | 4.86 | 3.95 | -0.344 | 0.121 | 1.67 | 1.68 | -0.304 | 2.93 | 0.266 | 4.52 | 3.66 | 5.17 | 5.41 | 1.5 | 2.99 | 2.91 | 0.775 | 0.254
CCGACTGGGGCATAAAGTTACCATAAGCCAGCCC | 2.19 | 1.79 | -0.543 | -1.06 | -0.724 | -0.621 | -0.245 | -0.613 | -0.145 | 0.149 | -0.229 | -0.0793 | 0.0317 | 0.0675 | 0.0317 | -0.417 | -0.689 | -0.27
CATATTAGTTGACCATAAGGGCAACCGAAGCTCG | 0.59 | 1.02 | 1.7 | 1.43 | 1.42 | 0.825 | 0.678 | 1.19 | 1.93 | 1.8 | 2.07 | 1.61 | 1.37 | 0.612 | 0.942 | 1.95 | 1.35 | 1.14
AGAACGAGTGCAATGAGTTGATAGCACGGGTGGC | -0.425 | -0.173 | -0.0779 | -0.15 | -0.623 | 1.9 | 7.51 | -0.248 | -1.04 | 0.212 | -0.553 | 0.1 | -0.109 | 2.82 | 0.283 | -0.264 | -1.03 | 4.06
CTCGCAAGGTCGGTTGAGGTGAGTATACGGATAA | -0.323 | 0.241 | -0.57 | -0.227 | -0.181 | 1.73 | -0.0452 | 1.19 | -0.537 | 1.77 | 1.72 | 1.27 | 1.25 | 0.828 | 1.01 | 4.74 | 1.75 | 0.439
